# SKBR3 24h inh – SK-BR-3 proliferation inhibitors; SK-BR-3 viability, CellTiter-Glo ATP luminescence, 24 h; active compounds read low; hit rate 0.47% among 41,000; viability, % at 10 µM;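 active means viability at or below the median of all test compounds minus 3 SD, in both replicates if run twice, cut at about 45% in these data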;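 further: 100% = median untreated cell wells and 0% = median positive control drug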
# PKA inh – PKA (human) kinase inhibition | P17612 | hit rate 0.1% among 65,000 | inhibition, % at 6 µM | PKA Kemptide phosphorylation, Kinase-Glo ATP luminescence;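 active means inhibition above the screen-wide mean inhibition plus 3 SD, cut at about 21% in these data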
# Her2 expr inh – Her2 kinase expression inhibition | P04626 | HER2 level % of control, % at 10 µM | SKBR-3 HER2 protein level, AlphaScreen, 18-24 h; active compounds read low | AID 645 | hit rate 0.69% among 65,000;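 active means HER2 level under 5% of the carrier-only control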;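 further: 100% = DMSO carrier and 0% = 500 nM PU-H71 HSP90 inhibitor; lower value means stronger loss of Her2 protein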
# Hsp90 inh – displaces geldanamycin probe from tumor Hsp90; P07900; NCI-N417 lysate Hsp90, Cy3B-geldanamycin FP displacement; inhibition, % at 30 µM; hit rate 0.35% among 64,000;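 active means inhibition above 50%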;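 further: 0% = tracer plus lysate wells and 100% = tracer alone without lysate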
# ROCK2 blocker – blocks human Rho kinase 2 activity. O75116. purified ROCK2, Kinase-Glo ATP depletion luminescence. inhibition, % at 6 µM. hit rate 0.35% among 60,000. AID 604;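 active means inhibition above the screen-wide mean inhibition plus 3 SD, cut at about 18% in these data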;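 further: plate controls were DMSO wells for no effect and Y-27632 control wells after no-enzyme background subtraction for full effect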
# WNV NS2B-NS3 inh – blocks West Nile virus NS2B-NS3 protease activity; hit rate 0.18% among 65,000; z-score (concentration not given with the values); P06935; WNV NS2B-NS3 protease, fluorogenic substrate Ex360/Em465; active compounds read low; in the data active means z-score below about -3
# Target sequence (P06935 1371-1501 limits assumed): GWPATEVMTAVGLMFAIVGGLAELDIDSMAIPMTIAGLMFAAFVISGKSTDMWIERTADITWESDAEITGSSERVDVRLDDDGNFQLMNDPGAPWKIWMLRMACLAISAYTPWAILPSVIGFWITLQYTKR
# Target sequence (P06935 1502-1679 limits assumed): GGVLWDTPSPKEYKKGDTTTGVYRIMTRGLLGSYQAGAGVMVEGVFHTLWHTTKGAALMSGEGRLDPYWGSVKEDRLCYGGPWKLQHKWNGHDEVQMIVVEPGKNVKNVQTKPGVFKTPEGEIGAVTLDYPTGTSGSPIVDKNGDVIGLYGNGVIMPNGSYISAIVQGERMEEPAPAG
# Active calls of the source: *; · = no result given. Hits are enriched below; roughly 1.6% of the tested compounds scored in any of these assays.
SMILES,SKBR3 24h inh,PKA inh,Her2 expr inh,Hsp90 inh,ROCK2 blocker,WNV NS2B-NS3 inh
CC(=O)c1cc(C#N)c(SCCC(C)C)nc1C,99,-5,77,-4,2,0.79
O=C(Nc1nncs1)C1c2ccccc2Oc2ccccc21,·,10,54,-7,·,-0.4
CC(=O)Nc1cnc2ccccc2n1,122,3,87,56*,1,0.3
COC(=O)CC1=C(C(=O)OC)C(c2ccc3c(c2Cl)OCO3)C(C#N)=C(N)O1 (stereo unspecified),82,1,-22*,-7,-14,-0.85
O=C(c1cccnc1)N1CCN(C(=O)c2ccccc2F)CC1,·,-4,124,-2,0,1.2
O=C1NCCCc2c1oc1cc(Br)c(O)c(Br)c21,144,1,73,2,0,0.95
CCOC(=O)C(C(=O)OCC)c1cc(Br)c2noc3c2c1C(=O)c1ccccc1-3,26*,4,-5.2*,·,·,0.29
COc1ccc(OC)c(S(=O)(=O)Nc2ccc(O)c3ccccc23)c1,·,4,1.2*,16,4,-0.61
COc1cc(NCCCC(C)=NO)c2nccc(Cl)c2c1,·,·,·,1,·,·
Cc1sc2ncnc(SCc3ccco3)c2c1C,·,0,17,-1,-2,0.38
NC(=S)c1ccc[n+]([C@@H]2O[C@@H](COP(=O)([O-])OP(=O)(O)OC[C@H]3O[C@@H](n4cnc5c(N)ncnc54)C(OP(=O)(O)O)[C@H]3O)C(O)C2O)c1 (stereo partly specified),·,·,·,0,·,·
COc1ccc(-c2ccc(N)[n+](CCCC(=O)O)n2)cc1,·,·,·,2,·,·
Nc1nc(Cl)nc2c1ncn2[C@@H]1O[C@H](COP(=O)(O)OP(=O)(O)OP(=O)(O)O)[C@H](O)C1O (stereo partly specified),·,·,·,0,·,·
COc1ccc(-c2cc(C(F)(F)F)nc(SCC(=O)Nc3cc(C)on3)n2)cc1,73,3,60,0,8,0.68
CN1CCN(CCCNc2nc3ccccc3c3nc(-c4ccccc4)nn23)CC1,·,3,-10*,-3,2,-0.98
CCCc1cc(=O)[nH]c(SCC(=O)c2c(N)n(C)c(=O)n(C)c2=O)n1,34*,6,81,·,·,0.37
COc1ccc(OC)c(NC(=O)CN(c2ccc(OC)c(Cl)c2)S(C)(=O)=O)c1,36*,-6,95,0,-2,2.1
FC(F)(F)c1ccc(N2CCOCC2)c(Nc2nc3ccccc3n3cnnc23)c1,·,6,-16*,0,2,-1.9
CC1(C)CC(=O)c2c(O)cc(O)cc2O1,89,10,126,0,7,0.39
O=C1c2c(O)cc(O)cc2OC(c2ccc(O)c(O)c2)C1O (stereo unspecified),·,·,·,71*,·,·
CCOC(=O)c1ccc(COC(=O)c2cc3ccccc3oc2=O)o1,94,0,81,-1,1,-0.54
COC(=O)CC1=C(C(=O)OC)C(c2ccncc2)C(C#N)=C(N)O1 (stereo unspecified),88,1,69,-3,-1,-0.52
O=C(O)CCC/C=C\C[C@@H]1[C@@H](/C=C/[C@H](O)C2Cc3ccccc3C2)[C@@H](F)C[C@@H]1O,·,·,·,0,·,·
CCCC(=O)N1CCN(c2ccc(NC(=O)c3cc4ccccc4o3)cc2Cl)CC1,6.2*,8,-9.9*,0,11,1.2
Cn1c(CSCc2ccc(Cl)c(Cl)c2)nnc1SCC(=O)Nc1nccs1,93,19,47,-6,25*,1.1
SMILES,SKBR3 24h inh,PKA inh,Her2 expr inh,Hsp90 inh,ROCK2 blocker,WNV NS2B-NS3 inh
COC(=O)c1[nH]c2cc(OC)ccc2c1NC(=O)c1ccc2c(c1)OCO2,99,1,258,·,·,-5.6*
Cc1ccc(C)n1-c1ccc(-c2nnco2)cc1,·,5,90,-4,-5,0.11
Cc1ccccc1COc1ccc(/C(O)=C2/C(=O)C(=O)N(CCCn3ccnc3)C2c2ccco2)cc1 (stereo unspecified),71,4,77,-9,3,-0.85
Cc1oc(-c2ccc(Cl)cc2)nc1CN1CCC(C(=O)NCCCN2CCOCC2)CC1,·,8,106,-6,4,-0.11
COc1cc(C2c3c(oc4c(C)cc(C)cc4c3=O)C(=O)N2Cc2cccnc2)ccc1O (stereo unspecified),35*,-1,80,5,-1,0.56
O=C(CSc1c2c(nc3ccc(Cl)cc13)CCCC2)N1CCN(C(=O)c2ccco2)CC1,97,2,-5.2*,0,0,-0.76
CCOc1ccc(NC(=O)C/C(N)=N/O)cc1,78,12,-21*,-10,6,0.21

# Assay outcomes deposited in PubChem BioAssay by several laboratories.
